# Results taken from ChEMBL document CHEMBL3988442, “University of Dundee, Small-Polar-MMV Screening Library” (2021).
# For some assays here: Entries with a potency or affinity are not part of this list.
# Tests used:
# [1] = molecular target: T1, Methionyl-tRNA synthetase, putative (Leishmania donovani (strain BPK282A1)) (UniProt E9BF75); experiment: Leishmania donovani Methionine tRNA synthetase (LdMetRS):v7. Dose response assay; assay type: functional; parameters: conc 80 nM, time 150 minutes
# T1 sequence (whole entry): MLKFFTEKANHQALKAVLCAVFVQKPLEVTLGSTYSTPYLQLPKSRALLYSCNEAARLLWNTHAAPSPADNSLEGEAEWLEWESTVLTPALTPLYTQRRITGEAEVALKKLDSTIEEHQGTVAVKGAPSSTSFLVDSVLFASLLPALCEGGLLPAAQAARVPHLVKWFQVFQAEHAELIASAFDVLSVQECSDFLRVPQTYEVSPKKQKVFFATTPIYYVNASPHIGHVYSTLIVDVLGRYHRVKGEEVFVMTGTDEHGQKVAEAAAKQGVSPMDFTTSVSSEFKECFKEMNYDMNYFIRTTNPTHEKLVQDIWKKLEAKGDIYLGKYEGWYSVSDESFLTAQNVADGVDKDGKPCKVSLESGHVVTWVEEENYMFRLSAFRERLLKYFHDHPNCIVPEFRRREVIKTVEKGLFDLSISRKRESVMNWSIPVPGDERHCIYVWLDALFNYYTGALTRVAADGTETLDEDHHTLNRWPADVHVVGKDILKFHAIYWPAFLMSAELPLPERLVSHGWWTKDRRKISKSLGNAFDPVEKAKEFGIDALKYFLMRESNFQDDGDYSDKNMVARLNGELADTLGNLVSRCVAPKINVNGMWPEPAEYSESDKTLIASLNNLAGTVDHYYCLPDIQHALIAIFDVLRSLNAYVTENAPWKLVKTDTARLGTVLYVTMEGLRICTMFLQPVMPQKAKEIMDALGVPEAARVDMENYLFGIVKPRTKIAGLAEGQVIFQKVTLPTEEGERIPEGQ
# [2] = molecular target: Protein translocase subunit SecA (Escherichia coli (strain K12)) (UniProt P10408); experiment: Assay to Identify E. coli SecA ATPase Inhibitors; assay type: functional; parameters: scale not given: direction of the effect not stated beside the values; conditions: 30 µM
# Chain of Protein translocase subunit SecA (Escherichia coli (strain K12)) (P10408 whole entry): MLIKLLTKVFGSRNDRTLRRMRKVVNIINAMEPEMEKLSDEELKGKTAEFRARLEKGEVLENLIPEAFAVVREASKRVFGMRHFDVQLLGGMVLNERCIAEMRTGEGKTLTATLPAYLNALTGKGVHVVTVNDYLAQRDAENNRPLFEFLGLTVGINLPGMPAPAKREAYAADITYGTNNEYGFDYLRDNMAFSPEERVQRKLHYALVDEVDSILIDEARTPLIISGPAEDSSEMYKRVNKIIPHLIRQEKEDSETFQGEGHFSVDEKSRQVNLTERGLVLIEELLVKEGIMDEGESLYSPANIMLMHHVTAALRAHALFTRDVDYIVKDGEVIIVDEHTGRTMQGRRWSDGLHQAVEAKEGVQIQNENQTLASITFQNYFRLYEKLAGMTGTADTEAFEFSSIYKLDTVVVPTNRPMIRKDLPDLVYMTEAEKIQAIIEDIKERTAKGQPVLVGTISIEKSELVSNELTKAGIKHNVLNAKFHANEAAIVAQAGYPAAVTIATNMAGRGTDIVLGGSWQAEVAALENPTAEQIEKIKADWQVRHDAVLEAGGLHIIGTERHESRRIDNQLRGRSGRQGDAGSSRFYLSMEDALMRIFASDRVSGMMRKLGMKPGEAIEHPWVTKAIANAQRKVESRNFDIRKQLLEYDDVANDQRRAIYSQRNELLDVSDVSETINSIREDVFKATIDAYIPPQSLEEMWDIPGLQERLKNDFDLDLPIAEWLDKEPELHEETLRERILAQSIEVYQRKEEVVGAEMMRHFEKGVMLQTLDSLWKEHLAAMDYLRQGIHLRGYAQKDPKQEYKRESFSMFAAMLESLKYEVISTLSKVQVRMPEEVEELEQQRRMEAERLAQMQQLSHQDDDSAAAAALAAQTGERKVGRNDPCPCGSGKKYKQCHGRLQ
# [3] = molecular target: T2, Ubiquitin-activating enzyme e1, putative (Leishmania donovani (strain BPK282A1)) (UniProt E9BSI1); experiment: Leishmania donovani Ubiquitin Activating Enzyme (LdE1); assay type: functional; parameters: scale not given: direction of the effect not stated beside the values; conditions: 30 µM
# T2 sequence (whole entry): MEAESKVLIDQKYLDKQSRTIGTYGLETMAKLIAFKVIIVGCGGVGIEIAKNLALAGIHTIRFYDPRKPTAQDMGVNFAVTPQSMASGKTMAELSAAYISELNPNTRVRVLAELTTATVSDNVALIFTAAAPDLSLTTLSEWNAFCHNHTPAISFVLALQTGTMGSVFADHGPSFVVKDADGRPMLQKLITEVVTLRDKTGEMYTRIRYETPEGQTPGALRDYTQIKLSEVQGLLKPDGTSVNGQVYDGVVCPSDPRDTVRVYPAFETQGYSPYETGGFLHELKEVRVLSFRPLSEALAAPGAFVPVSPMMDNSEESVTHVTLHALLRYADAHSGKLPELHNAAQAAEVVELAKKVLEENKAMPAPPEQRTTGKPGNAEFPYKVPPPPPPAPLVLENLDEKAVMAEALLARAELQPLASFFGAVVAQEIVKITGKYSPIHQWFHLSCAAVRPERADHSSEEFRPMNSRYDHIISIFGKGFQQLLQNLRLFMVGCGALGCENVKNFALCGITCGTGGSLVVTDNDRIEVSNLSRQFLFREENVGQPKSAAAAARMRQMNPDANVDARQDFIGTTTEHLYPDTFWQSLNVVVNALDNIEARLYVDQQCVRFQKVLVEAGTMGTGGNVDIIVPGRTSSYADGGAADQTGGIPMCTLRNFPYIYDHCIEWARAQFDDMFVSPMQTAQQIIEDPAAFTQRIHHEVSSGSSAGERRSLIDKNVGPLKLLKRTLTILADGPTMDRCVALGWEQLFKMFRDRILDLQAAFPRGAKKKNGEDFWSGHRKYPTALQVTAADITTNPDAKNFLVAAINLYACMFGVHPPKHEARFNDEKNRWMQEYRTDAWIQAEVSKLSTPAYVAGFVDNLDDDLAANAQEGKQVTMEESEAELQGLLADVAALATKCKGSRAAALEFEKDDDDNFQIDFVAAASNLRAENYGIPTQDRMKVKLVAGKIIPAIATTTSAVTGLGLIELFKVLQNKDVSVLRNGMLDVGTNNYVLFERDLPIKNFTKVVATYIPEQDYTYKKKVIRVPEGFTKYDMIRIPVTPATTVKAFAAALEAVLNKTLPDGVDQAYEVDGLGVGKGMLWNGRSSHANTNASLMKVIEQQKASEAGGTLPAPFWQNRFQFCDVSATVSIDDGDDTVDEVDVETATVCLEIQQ
# [4] = molecular target: AMP-activated protein kinase, AMPK (Homo sapiens) (UniProt P54646+O43741+P54619+Q9UGJ0+Q9Y478+Q13131+Q9UGI9); experiment: AMP-dependent Kinase enzyme assay. An in vitro enzyme assay that detects ADP turnover that is directly proportional to AMPK activity. This uses naive AMPK that is activated during the assay with MK-8722; assay type: functional; parameters: scale not given: direction of the effect not stated beside the values; conditions: 30 µM
# [5] = molecular target: Sialic acid-binding Ig-like lectin 9 (Homo sapiens) (UniProt Q9Y336); experiment: Hs-Siglec9 ALPHAscreen SOP 20170721; parameters: scale not given: direction of the effect not stated beside the values; conditions: 10 µM
# Chain of Sialic acid-binding Ig-like lectin 9 (Homo sapiens) (Q9Y336 whole entry): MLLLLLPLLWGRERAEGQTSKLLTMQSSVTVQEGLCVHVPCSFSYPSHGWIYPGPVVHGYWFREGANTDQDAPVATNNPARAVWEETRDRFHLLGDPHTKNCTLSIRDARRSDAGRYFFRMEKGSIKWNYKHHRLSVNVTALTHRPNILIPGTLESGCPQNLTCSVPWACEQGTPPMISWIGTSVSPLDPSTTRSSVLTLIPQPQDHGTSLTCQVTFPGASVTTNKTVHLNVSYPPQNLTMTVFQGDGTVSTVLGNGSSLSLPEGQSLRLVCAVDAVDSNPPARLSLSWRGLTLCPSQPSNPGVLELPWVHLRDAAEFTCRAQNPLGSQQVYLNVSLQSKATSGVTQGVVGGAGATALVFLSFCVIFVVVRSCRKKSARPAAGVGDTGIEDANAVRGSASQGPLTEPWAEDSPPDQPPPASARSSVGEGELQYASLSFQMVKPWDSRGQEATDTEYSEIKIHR
# Trypanosoma cruzi = experiment: Trypanosoma cruzi phosphomannomutase and mannose-1-phosphate guanylyltransferase assay; assay type: functional; parameters: scale not given: direction of the effect not stated beside the values; conditions: 10 µM
# [6] = molecular target: T3, Arginase-2, mitochondrial (Homo sapiens) (UniProt P78540); experiment: in vitro enzyme assay to detect the production of urea directly proportional to the activity of Arginase II; assay type: functional; parameters: scale not given: in the data most compounds retested in dose-response had high values; conditions: 33.3 µM
# T3 sequence (whole entry): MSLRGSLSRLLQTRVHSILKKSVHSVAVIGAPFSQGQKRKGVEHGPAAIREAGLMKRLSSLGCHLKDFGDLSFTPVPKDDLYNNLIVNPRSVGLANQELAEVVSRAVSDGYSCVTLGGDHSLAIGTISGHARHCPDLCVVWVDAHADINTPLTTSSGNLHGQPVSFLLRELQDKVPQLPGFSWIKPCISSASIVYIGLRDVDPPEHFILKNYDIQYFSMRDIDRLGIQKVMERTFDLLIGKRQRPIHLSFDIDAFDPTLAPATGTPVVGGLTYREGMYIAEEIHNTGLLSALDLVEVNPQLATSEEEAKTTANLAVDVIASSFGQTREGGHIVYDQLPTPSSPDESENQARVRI
# [7] = molecular target: T4, Proteasome subunit beta (Trypanosoma cruzi) (UniProt O96673); experiment: Trypanosoma cruzi proteasome chymotrypsin-like activity (TcProtChymo) assay.; assay type: functional; parameters: scale not given: in the data most compounds retested in dose-response had high values; conditions: 9.37 µM
# T4 sequence (whole entry): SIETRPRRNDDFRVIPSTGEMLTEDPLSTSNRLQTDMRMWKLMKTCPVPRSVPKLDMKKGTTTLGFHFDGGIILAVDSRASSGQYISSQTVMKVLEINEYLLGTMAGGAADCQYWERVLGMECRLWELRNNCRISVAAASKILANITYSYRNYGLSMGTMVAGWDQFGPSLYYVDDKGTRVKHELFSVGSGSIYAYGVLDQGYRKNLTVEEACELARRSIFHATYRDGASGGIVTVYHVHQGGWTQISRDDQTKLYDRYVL
# Homo sapiens = species: Homo sapiens; experiment: To identify inhibition of the IFN signalling (Jak-Stat) pathway via expression of an eGFP reporter gene under the control of an IFN-stimulated response element (ISRE) containing MxA promoter.; assay type: functional; parameters: scale not given: direction of the effect not stated beside the values; conditions: 30 µM
# [8] = molecular target: T5, Tyrosyl-tRNA synthetase, putative (Trypanosoma cruzi (strain CL Brener)) (UniProt Q4DSP6); experiment: Trypanosoma cruzi tyrosyl tRNA synthetase (TcYRS) _High Tyrosine SOP; assay type: functional; parameters: scale not given: in the data most compounds retested in dose-response had high values; conditions: 30 µM
# T5 sequence (whole entry): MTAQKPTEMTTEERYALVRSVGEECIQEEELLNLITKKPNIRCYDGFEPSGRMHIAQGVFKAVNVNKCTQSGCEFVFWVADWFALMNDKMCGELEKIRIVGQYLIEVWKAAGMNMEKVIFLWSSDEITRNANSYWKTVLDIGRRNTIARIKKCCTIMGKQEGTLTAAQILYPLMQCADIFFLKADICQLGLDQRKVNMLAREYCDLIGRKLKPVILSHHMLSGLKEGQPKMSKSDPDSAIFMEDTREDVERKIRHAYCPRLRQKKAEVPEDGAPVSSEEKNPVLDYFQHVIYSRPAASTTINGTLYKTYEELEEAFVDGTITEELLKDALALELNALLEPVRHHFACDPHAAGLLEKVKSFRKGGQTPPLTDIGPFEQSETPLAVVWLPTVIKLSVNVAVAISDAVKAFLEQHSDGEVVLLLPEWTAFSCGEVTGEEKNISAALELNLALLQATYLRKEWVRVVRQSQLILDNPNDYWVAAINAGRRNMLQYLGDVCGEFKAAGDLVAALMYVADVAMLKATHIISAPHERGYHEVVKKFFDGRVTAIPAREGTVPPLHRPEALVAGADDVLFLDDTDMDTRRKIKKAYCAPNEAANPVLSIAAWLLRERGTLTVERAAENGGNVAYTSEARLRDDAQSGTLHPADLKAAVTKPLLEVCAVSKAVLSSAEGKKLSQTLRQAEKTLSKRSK
# [9] = molecular target: T5, Tyrosyl-tRNA synthetase, putative (Trypanosoma cruzi (strain CL Brener)); experiment: Trypanosoma cruzi tyrosyl tRNA synthetase (TcYRS) SOP; assay type: functional; parameters: scale not given: direction of the effect not stated beside the values; conditions: 30 µM
# [10] = molecular target: Chromo domain-containing protein 1 (Saccharomyces cerevisiae (strain ATCC 204508 / S288c) (Baker's yeast)) (UniProt P32657); experiment: ScCHD-1 Enzyme Inhibition Assay; assay type: functional; parameters: scale not given: in the data most compounds retested in dose-response had high values; conditions: 30 µM
# Chain of Chromo domain-containing protein 1 (Saccharomyces cerevisiae (strain ATCC 204508 / S288c) (Baker's yeast)) (P32657 whole entry, the tested form may be a part): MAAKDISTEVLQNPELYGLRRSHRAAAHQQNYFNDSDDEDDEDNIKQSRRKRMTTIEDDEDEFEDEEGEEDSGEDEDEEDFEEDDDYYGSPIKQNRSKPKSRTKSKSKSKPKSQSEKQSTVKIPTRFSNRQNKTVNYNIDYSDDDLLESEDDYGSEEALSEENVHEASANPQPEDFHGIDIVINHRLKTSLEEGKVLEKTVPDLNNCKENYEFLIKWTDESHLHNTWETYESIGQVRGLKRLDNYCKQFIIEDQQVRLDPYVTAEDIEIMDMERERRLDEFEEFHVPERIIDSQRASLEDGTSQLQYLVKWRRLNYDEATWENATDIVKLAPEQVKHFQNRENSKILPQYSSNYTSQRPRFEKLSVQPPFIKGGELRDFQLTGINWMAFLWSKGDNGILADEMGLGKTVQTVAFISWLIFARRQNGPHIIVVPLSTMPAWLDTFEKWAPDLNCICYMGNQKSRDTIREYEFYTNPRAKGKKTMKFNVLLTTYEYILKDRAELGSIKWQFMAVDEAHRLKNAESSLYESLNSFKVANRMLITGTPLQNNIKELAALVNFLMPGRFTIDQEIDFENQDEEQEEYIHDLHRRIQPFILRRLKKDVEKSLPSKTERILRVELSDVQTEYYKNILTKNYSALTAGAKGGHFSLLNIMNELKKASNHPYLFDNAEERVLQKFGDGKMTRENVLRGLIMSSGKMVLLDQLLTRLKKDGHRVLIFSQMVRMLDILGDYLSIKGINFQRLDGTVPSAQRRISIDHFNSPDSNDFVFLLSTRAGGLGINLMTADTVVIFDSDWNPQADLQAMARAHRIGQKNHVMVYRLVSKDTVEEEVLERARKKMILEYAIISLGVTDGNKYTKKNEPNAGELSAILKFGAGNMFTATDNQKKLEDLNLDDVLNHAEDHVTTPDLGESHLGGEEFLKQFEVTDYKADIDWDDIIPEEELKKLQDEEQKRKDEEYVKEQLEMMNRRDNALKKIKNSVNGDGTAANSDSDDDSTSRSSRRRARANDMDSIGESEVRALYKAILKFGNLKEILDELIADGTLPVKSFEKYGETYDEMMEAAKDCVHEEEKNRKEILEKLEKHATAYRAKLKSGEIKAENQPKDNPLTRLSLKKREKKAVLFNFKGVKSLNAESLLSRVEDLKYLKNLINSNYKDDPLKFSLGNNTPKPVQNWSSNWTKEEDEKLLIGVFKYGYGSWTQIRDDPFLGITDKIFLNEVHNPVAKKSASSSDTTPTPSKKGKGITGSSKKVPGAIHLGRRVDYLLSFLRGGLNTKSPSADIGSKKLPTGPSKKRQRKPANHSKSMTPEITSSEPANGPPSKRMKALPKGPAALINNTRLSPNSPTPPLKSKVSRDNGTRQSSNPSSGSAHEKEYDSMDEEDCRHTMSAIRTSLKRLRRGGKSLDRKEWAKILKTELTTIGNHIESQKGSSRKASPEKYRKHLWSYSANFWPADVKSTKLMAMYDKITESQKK
smiles,measurement,setting,value
Cc1nc(N2CCCCC2)ncc1-c1cc(O)[nH]n1,PXC50,[1]; MAX_EFFECT 13.62007168,< 4
same,PXC50,[1]; MAX_EFFECT 16.42743222,< 4
same,PXC50,[1]; MAX_EFFECT 31.28598848,< 4
same,PXC50,[1]; MAX_EFFECT 33.33333333,< 4
same,PXC50,[1]; MAX_EFFECT 39.9339934,< 4
same,Percent Effect,[2],-5.23%
same,Percent Effect,[3],1.33%
same,Percent Effect,[4],13%
same,Percent Effect,[5],8.28%
same,Percent Effect,Trypanosoma cruzi,1.18%
same,Percent Effect,[6],-8.28%
same,Percent Effect,[7],6.65%
same,Percent Effect,Homo sapiens,-20%
same,Percent Effect,[8],5.29%
same,Percent Effect,[9],7.69%
same,Percent Effect,[10],-1.87%
Cc1cc(C)c(CNC(=O)N2CCCC2c2cccn2C)c(=O)[nH]1 (configuration not stated),PXC50,"[1]; BOTTOM 1.39525403, HILLSLOPE 1.863289847, MAX_EFFECT 51.97132616, TOP 100.0",4.01
same,PXC50,"[1]; BOTTOM -10.14330359, HILLSLOPE 0.427510045, MAX_EFFECT 50.72463768, TOP 100.0",4.22
same,PXC50,[1]; MAX_EFFECT 28.8676236,< 4
same,PXC50,[1]; MAX_EFFECT 30.90211132,< 4
same,PXC50,[1]; MAX_EFFECT 48.51485149,< 4
same,Percent Effect,[2],-1.81%
same,Percent Effect,[3],8.86%
same,Percent Effect,[4],3.05%
same,Percent Effect,[5],2.38%
same,Percent Effect,Trypanosoma cruzi,2.97%
same,Percent Effect,[6],3.66%
same,Percent Effect,[7],10.6%
same,Percent Effect,Homo sapiens,-3.9%
same,Percent Effect,[8],13.5%
same,Percent Effect,[9],27.9%
same,Percent Effect,[10],-14.4%
